# Laboratory results from the supplement of paper PMC10127200.
# Structures can show the parent of a compound that is named as a salt.
# Experiments:
# Test in all cases: Euclidean distance of Cell Painting phenotypic profile (signed KS, 77 features) to DMSO centroid (dimensionless distance); 5 or 10 uM (library dependent); higher = stronger phenotypic change vs DMSO (phenoactivity)
# Conditions in all cases: 48 h
# [1] = system: 786-O
# Summary of the method: (§1)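 Library compounds were applied at 10 or 5 uM, depending on the library, with 0.1% DMSO final, for 48 h to five cancer lines and a healthy fibroblast line. After staining, cells were imaged confocally at 20X across 9 fields per well, and Harmony extracted 77 features, each scored as a signed Kolmogorov-Smirnov statistic against vehicle wells on the same plate. Phenoactivity is the Euclidean distance between each profile and the median vehicle profile, with profiles first plate-position corrected, correlation-weighted and averaged over replicates at the top dose.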
# [2] = system: A549
# Summary of the method: as §1
# [3] = system: DU145
# Summary of the method: as §1
# [4] = system: FB
# Summary of the method: as §1
# [5] = system: HEPG2
# Summary of the method: as §1
# [6] = system: OVCAR4
# Summary of the method: as §1
Structure (SMILES),Euclidean distance [1],Euclidean distance [2],Euclidean distance [3],Euclidean distance [4],Euclidean distance [5],Euclidean distance [6]
Cc1ccc(C(=O)Nc2ccc(Oc3cc4cnn(C)c4cc3-c3cn[nH]c3)c(F)c2)c(=O)n1-c1ccc(F)cc1,1.83,1.59,1.22,3.01,2.28,1.67
C#C[C@]1(O)CC[C@H]2[C@@H]3CCC4=CCCC[C@@H]4[C@H]3CC[C@@]21C [Lynestrenol],1.13,1.3,1.48,1.17,0.777,1.41
CC(C(O)c1ccc(O)cc1)N1CCC(Cc2ccccc2)CC1 (centres undefined) [Ifenprodil Tartrate],0.976,0.88,0.955,1.22,0.958,0.965
C[C@]1(COc2ccc(N3CCC(Oc4ccc(OC(F)(F)F)cc4)CC3)cc2)Cn2cc([N+](=O)[O-])nc2O1 [Delamanid],0.922,1.11,0.888,0.823,0.492,0.969
O=C(Nc1ccccc1)N1CCN(c2nc(-c3ccccc3)ns2)CC1,0.718,0.932,0.9,1.03,1.34,1.08
Cc1c(-c2ccc(O)cc2)n(Cc2ccc(OCCN3CCCCCC3)cc2)c2ccc(O)cc12 [Bazedoxifene Acetate],4.76,4.78,3.21,4.56,4.37,3.76
Cn1cc(C2=C(c3cn(CCCSC(=N)N)c4ccccc34)C(=O)NC2=O)c2ccccc21 [Ro 31-8220 Mesylate],2.7,3.02,2.58,2.92,3.24,2.82
C[C@@H](NC(=O)c1ncnc(N)c1Cl)c1ncc(C(=O)Nc2cc(C(F)(F)F)c(Cl)cn2)s1,1.57,2.12,1.59,1.41,0.931,1.52
Nc1ccc(O)c(C(=O)O)c1 [Mesalamine],1.49,0.636,2.08,1.06,0.538,1.24
COc1ccc(C(Cl)=C(c2ccc(OC)cc2)c2ccc(OC)cc2)cc1 [Chlorotrianisene],1.13,1.23,0.763,1.08,1.11,1.04
CO[C@H]1/C=C/O[C@@]2(C)Oc3c(C)c(O)c4c(O)c(c(/C=N/N5CCN(C)CC5)c(O)c4c3C2=O)NC(=O)/C(C)=C\C=C\[C@H](C)[C@H](O)[C@@H](C)[C@@H](O)[C@@H](C)[C@H](OC(C)=O)[C@@H]1C [Rifampin],1.56,0.64,1.44,1.36,2.28,1.14
CC(C)(Sc1ccncc1-c1ccc(C#N)c2ccccc12)C(=O)O [Verinurad (RDEA3170)],0.821,0.673,0.864,1.25,0.457,1.2
CN1CCC(=C2c3ccccc3CCn3c(C=O)cnc32)CC1 [Alcaftadine],1.07,0.581,1.26,1.66,0.597,1.22
CCNC(=O)[C@H]1O[C@@H](n2cnc3c(N)nc(NCCc4ccc(CCC(=O)O)cc4)nc32)[C@H](O)[C@@H]1O,0.618,0.662,0.916,0.846,0.636,0.752
CN(C)CCOC(=O)COc1ccc(Cl)cc1 [Meclofenoxate (Centrophenoxine) HCl],0.714,0.913,1.3,0.93,1.13,1.29
COc1cc2nc(N3CCN(C(=O)C4CCCO4)CC3)nc(N)c2cc1OC (centres undefined) [Terazosin HCl],1.12,0.699,0.618,1.15,1.33,1.01
C[n+]1ccccc1C=NO [Pralidoxime Iodide],1.45,0.771,0.975,0.641,0.434,0.907
CCCC(=O)Nc1ncnc2c1ncn2[C@@H]1O[C@@H]2COP(=O)(O)O[C@H]2[C@H]1OC(=O)CCC [Dibutyryl-cAMP (Bucladesine)],1.05,0.792,0.663,0.745,0.883,1.53
O=c1cc(N2CCOCC2)oc2c(-c3cccc4c3sc3ccccc34)cccc12,3.24,2.66,2.15,3.31,2.73,1.93
CC(C)Oc1ccc2c(=O)c(-c3ccccc3)coc2c1 [Ipriflavone (Osteofix)],1.22,1.44,1.15,1.17,0.723,2.28
NC[C@H]1CC[C@H](C(=O)O)CC1 [Tranexamic Acid],1.31,0.903,0.735,0.672,1.31,1.09
CN(C/C=C/C#CC(C)(C)C)Cc1cccc2ccccc12 [Terbinafine],1.56,0.66,0.898,0.587,1.36,1.18
C1CCN2C[C@@H]3C[C@@H](CN4CCCC[C@@H]34)[C@H]2C1 [(-)-Sparteine Sulfate],0.93,0.957,0.846,1.03,0.474,1.04
Cc1coc2c1C(=O)C(=O)c1c-2ccc2c(C)cccc12 [Tanshinone I],1.41,0.593,1.07,1.35,1.25,1.18
O=C(Cc1cccc(OC(F)(F)F)c1)Nc1ccc(CCCCc2nnc(NC(=O)Cc3ccccn3)s2)nn1,2.27,2.41,1.99,3.38,2.75,2.28

Structure (SMILES),Euclidean distance [1],Euclidean distance [2],Euclidean distance [3],Euclidean distance [4],Euclidean distance [5],Euclidean distance [6]
O=C(/C=C/c1ccc(CN(CCO)CCc2c[nH]c3ccccc23)cc1)NO [LAQ824 (Dacinostat)],2.61,4.89,4.56,3.59,4.12,3.09
C[C@H]1O[C@@H](O[C@H]2[C@@H](O)C[C@H](O[C@H]3[C@@H](O)C[C@H](O[C@H]4CC[C@@]5(C)[C@H](CC[C@@H]6[C@@H]5C[C@@H](O)[C@]5(C)[C@@H](C7=CC(=O)OC7)CC[C@]65O)C4)O[C@@H]3C)O[C@@H]2C)C[C@H](O)[C@@H]1O [Digoxin],6.92,5.56,6.87,4.48,3.09,6.68
CCCCCCOC(=O)NC(=N)c1ccc(NCc2nc3cc(C(=O)N(CCC(=O)OCC)c4ccccn4)ccc3n2C)cc1 [Dabigatran Etexilate],1.9,1.35,1.17,1.58,1.58,1.47
CN1[C@@H]2CC[C@H]1C[C@@H](OC(=O)c1c[nH]c3ccccc13)C2 [Tropisetron],1.17,1.76,1.05,1.46,1.1,1.17
COc1cc(Nc2ncc(F)c(Nc3ccc4c(n3)NC(=O)C(C)(C)O4)n2)cc(OC)c1OC [R406 (free base)],2.36,3.53,3.18,2.76,1.99,2.41
CNC(=O)c1cc(Oc2ccc(NC(=O)Nc3ccc(Cl)c(C(F)(F)F)c3)cc2)ccn1 [Sorafenib],2.08,2.51,1.74,1.78,2.93,2.28
COCCCN1CCC(NC(=O)c2cc(Cl)c(N)c3c2OCC3)CC1 [Prucalopride Succinat],0.911,0.777,0.699,0.581,0.684,0.827
CC(=O)O[C@H]1C[C@@]2(C)[C@@H](C[C@@H](O)[C@H]3[C@@]4(C)CC[C@@H](O)[C@@H](C)[C@@H]4CC[C@@]32C)/C1=C(\CCC=C(C)C)C(=O)O [Fusidine],0.63,0.807,0.822,0.84,0.634,1.3
CC/C=C(\C(=O)N[C@@H]1C(=O)N2C(C(=O)OCOC(=O)C(C)(C)C)=C(COC(N)=O)CS[C@H]12)c1csc(N)n1 [Cefcapene Pivoxil Hydrochloride],1.24,0.833,2.69,0.746,0.54,0.898
COc1ccc2[nH]c([S+]([O-])Cc3ncc(C)c(OC)c3C)nc2c1 (centres undefined) [Omeprazole],3.37,2.83,3.32,3.97,4.04,2.98
COc1cc(/C=C/C(=O)CC(=O)/C=C/c2ccc(O)c(OC)c2)ccc1O [Curcumin],1.77,2.12,1.22,3.06,2.02,1.2
CCCCC(=O)O[C@]1(C(=O)CO)[C@@H](C)C[C@H]2[C@@H]3CCC4=CC(=O)C=C[C@]4(C)[C@@]3(F)[C@@H](O)C[C@@]21C [Betamethasone Valerate],1.33,1.98,2.2,1.71,0.591,2.13
O[C@@H](COc1cccc2ncccc12)CN1CCN(C2c3ccccc3[C@@H]3[C@H](c4ccccc42)C3(F)F)CC1 (some centres undefined),1.12,1.33,0.754,0.764,0.675,1.43
C[N+]1(C)CCC(OC(=O)C(O)(c2ccccc2)C2CCCC2)C1 (centres undefined) [Glycopyrrolate],1.08,0.747,1.06,1.02,0.678,1.74
Cc1cc(-c2ncc(CC(=O)Nc3ccc(-c4cnccn4)cn3)cc2C)ccn1,1.05,1.24,0.884,0.878,0.741,0.931
N=C(N)NC(=O)c1nc(Cl)c(N)nc1N [Amiloride HCl],1.05,0.988,0.844,0.922,1.33,0.94
CCOc1ccc2nc3cc(N)ccc3c(N)c2c1 [Ethacridine lactate monohydrate],2.72,2.06,3.08,3.62,3.62,1.62
Cc1ccccc1-c1cc(N2CCN(C)CC2)ncc1N(C)C(=O)C(C)(C)c1cc(C(F)(F)F)cc(C(F)(F)F)c1 [Netupitant],1.35,0.761,0.595,0.999,1.23,1.4
NC(=N\CCCCCC/N=C(N)/N=C(\N)Nc1ccc(Cl)cc1)/N=C(\N)Nc1ccc(Cl)cc1 [Chlorhexidine diacetate],2.69,4.3,3.46,2.04,3.03,3.25
CCCCC(O)c1ccccc1 (centres undefined) [Fenipentol],1.46,1.44,1.43,0.766,0.912,1.68
Nc1nc(OCc2ccccc2)c2nc[nH]c2n1 [O6-Benzylguanine],1.02,0.825,0.926,1.41,0.548,0.833
O=C1NC(=O)/C(=C/c2ccc(-c3ccc(F)cc3O)o2)S1,1.18,0.855,1.25,1.02,0.814,0.97
COc1ccc(CCc2nc3cc(-c4c(C)noc4C)ccc3n2C[C@H](C)N2CCOCC2)cc1Cl,2.58,1.55,0.967,1.73,1.67,1.78
CC1=Nc2ccc(Cl)cc2S(=O)(=O)N1 [Diazoxide],1.25,0.782,1.19,1.21,1.01,1.25
